Reference: PubChem BioAssay (Tox21)
Where “and” joins values, the source holds several entries; their conditions need not be identical. Equal values may be shown once. Results filed as inconclusive are left out. Entries that show only a call come without a potency. Calls of active or inactive are those of the source. Unless noted, calls follow the shape of the dose curve; as a rule, active = well fitted curve in the direction sought with a large enough effect in the repeat runs; inconclusive = weak or mixed curves; inactive = no such curve, though single readings can be large; an effect the other way counts as inactive or inconclusive.

Assays:
[1] = qHTS assay to identify small molecule antagonists of the estrogen receptor alpha (ER-alpha) signaling pathway using the BG1 cell line in the presence of 0.1 nM 17-beta-estradiol - cell viability counter screen (AID 1259241); also: nearly all actives have a fitted effect of over 40% in size
How it was run: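 In this screen, hormone-deprived VM7Luc4E2 cells were seeded at 4,000 per well, dosed with compound and 0.1 nM estradiol final, and incubated 22 hr at 37C and 5% CO2; fluorogenic live-cell protease signal reported viability.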

[2] = qHTS assay to identify small molecule antagonists of the androgen receptor (AR) signaling pathway using the MDA cell line in the presence of 0.5 nM R1881 - cell viability counter screen (AID 1259242); also: nearly all actives have a fitted effect of over 45% in size; also: potency is read from the fitted curve at half-maximal effect
How it was run: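 Steps: plate MDA-kb2 cells, rest 5 hr at 37C without CO2; pin in compounds in DMSO; add R1881 to 0.5 nM final; incubate 16 hr; add CellTiter-Fluor, 30 min; read fluorescence.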

[3] = qHTS assay to identify small molecule phospholipidosis (PLD) inducers (AID 1259344; active = well fitted curve in the direction sought with a large enough effect; an effect the other way counts as inactive or inconclusive; also: potency is read from the fitted curve at half-maximal effect)
How it was run: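 Accumulated phospholipid, stained red by LipidTOX during 24 h compound treatment of HepG2 cells at 37 C, is quantified from images as pit number and intensity, normalised per cell using Hoechst-stained nuclei.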

[4] = qHTS assay to identify small molecule HDAC inhibitors (AID 1259364); also: potency is read from the fitted curve at half-maximal effect;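 also: wild-type HCT-116 cells with endogenous class I/II HDAC activity; nearly all actives have a fitted effect of over 45% in size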
How it was run: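 Cells (HCT-116, wild type) are seeded at 1,500 per well, incubated overnight, treated with compound in DMSO for 2 hr, then developed with HDAC-Glo I/II reagent for 30 min at room temperature.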

[5] = qHTS assay to identify small molecule agonists of the sonic hedgehog signaling (Shh) pathway - cell viability counter screen (AID 1259366); also: nearly all actives have a fitted effect of over 50% in size; also: potency is read from the fitted curve at half-maximal effect
How it was run: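 In quantitative high-throughput format, 3T3 Gli1-Luc cells were exposed to compounds for 24hr and multiplexed for viability using CellTiter-Fluor, incubated 1hr at 37C before the fluorescence read.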

[6] = qHTS assay to identify small molecule antagonists of the sonic hedgehog signaling (Shh) pathway - cell viability counter screen (AID 1259367); also: nearly all actives have a fitted effect of over 55% in size; also: potency is read from the fitted curve at half-maximal effect
How it was run: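 CellTiter-Fluor signal in conditioned medium-stimulated 3T3 Gli1-Luc cells, 23 hr compound exposure, 37C.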

[7] = qHTS assay to identify small molecule agonists of the sonic hedgehog signaling (Shh) pathway (AID 1259368; calls by dose curve;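 also: NIH/3T3-derived 3T3Gli1-Luc cells carrying a stable Gli1-driven firefly luciferase reporter; series mostly up to about 92 µM; nearly all actives have a fitted effect of over 15% in size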)
How it was run: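 Cells of a mouse NIH/3T3 clone stably expressing luciferase under the Gli1 transcriptional response element are exposed to test chemicals for 24 hr at 37 C. Pathway activation is detected as a rise in luminescence.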

[8] = qHTS assay to identify small molecule agonists of the androgen receptor (AR) signaling pathway in the presence of an antagonist - cell viability counter screen (AID 1259379); also: nearly all actives have a fitted effect of over 25% in size; also: potency is read from the fitted curve at half-maximal effect
How it was run: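 Cytotoxicity is assessed by CellTiter-Fluor in MDA-kb2 cells carrying an MMTV-driven luciferase reporter. Cells receive 3.0uM nilutamide plus compounds at 15 concentrations and incubate 16 hr at 37C without CO2 before fluorescence reading.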

[9] = qHTS assay to identify small molecule agonists or antagonists of the thyroid stimulating hormone receptor (TSHR) signaling pathway - wild type cell line counter screen (AID 1259384; calls by dose curve)
How it was run: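 Counter screen in untransfected Hek293: compounds (15-point titration, triplicate) plus phosphodiesterase inhibitor Ro20-1724 added after 18 h plating; 30 min RT. Intracellular cAMP via competitive d2/cryptate immunoassay, 1 h incubation.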

[10] = qHTS assay to identify small molecule HDAC inhibitors - cell viability counter screen (AID 1259365); also: series mostly up to about 92 µM; nearly all actives have a fitted effect of over 50% in size
How it was run: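 Measured quantity is CellTiter-Glo luminescence from wild-type HCT-116 cells after compound incubation of 2hr at 37C, 5% CO2; reagent developed 30min at room temperature.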

[11] = qHTS assay to identify small molecule antagonists of the sonic hedgehog signaling (Shh) pathway (AID 1259369; calls by dose curve; also: nearly all actives have a fitted effect of over 45% in size; also: potency is read from the fitted curve at half-maximal effect)
How it was run: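 Cells are plated and held 4hr at 37 C, compounds (DMSO) are pinned in, conditioned medium is added to stimulate the pathway, and after 24hr luciferase reagent is added for 30min before luminescence is read.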

[12] = molecular target: Estrogen receptor beta (Homo sapiens) (UniProt Q92731); assay: qHTS assay to identify small molecule agonists of the estrogen receptor beta (ER-beta) signaling pathway (AID 1259377; active = well fitted activation curve with a large enough effect in the signal ratio in the repeat runs, not every such curve was filed as active; the % refers to the signal ratio)
Chain of Estrogen receptor beta (Homo sapiens) (Q92731 whole entry, looked up): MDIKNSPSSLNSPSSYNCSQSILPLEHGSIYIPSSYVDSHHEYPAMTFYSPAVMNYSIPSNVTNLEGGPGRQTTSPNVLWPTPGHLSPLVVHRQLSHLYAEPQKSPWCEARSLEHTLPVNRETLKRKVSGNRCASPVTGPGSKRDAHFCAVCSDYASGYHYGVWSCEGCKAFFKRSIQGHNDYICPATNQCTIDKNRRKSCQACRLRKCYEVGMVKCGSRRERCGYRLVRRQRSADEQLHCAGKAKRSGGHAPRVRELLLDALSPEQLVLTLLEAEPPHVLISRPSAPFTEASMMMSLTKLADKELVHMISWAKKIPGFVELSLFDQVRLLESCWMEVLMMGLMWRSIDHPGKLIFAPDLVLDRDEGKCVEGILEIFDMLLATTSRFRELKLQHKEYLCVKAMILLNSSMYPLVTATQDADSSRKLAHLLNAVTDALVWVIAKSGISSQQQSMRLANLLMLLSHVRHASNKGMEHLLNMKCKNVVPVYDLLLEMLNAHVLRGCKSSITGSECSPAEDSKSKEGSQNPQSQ
How it was run: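 Reporter cells (HEK293T, ER-beta-UAS-bla) receive compounds or DMSO after a 6 hr pre-incubation. They then incubate 16 hr at 37C/5% CO2, and fluorescence from LiveBLAzer B/G substrate is measured after 2 hours at room temperature.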

[13] = qHTS assay to identify small molecule antagonists of the estrogen receptor beta (ER-beta) signaling pathway - cell viability counter screen (AID 1259382); also: nearly all actives have a fitted effect of over 55% in size; also: potency is read from the fitted curve at half-maximal effect
How it was run: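 Cytotoxicity counter screen multiplexed with the beta-lactamase antagonist assay: GripTite HEK293T ER-beta-bla cells were treated 16 hr with test chemicals in the presence of 1nM 17-beta-estradiol, and viability was measured by CellTiter-Glo.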

[14] = molecular target: Estrogen receptor beta (Homo sapiens) (UniProt Q92731); assay: qHTS assay to identify small molecule antagonists of the estrogen receptor beta (ER-beta) signaling pathway (AID 1259378; active = well fitted inhibition curve with a large enough effect in the signal ratio in the repeat runs, not every such curve was filed as active; the % refers to the signal ratio; also: potency is read from the fitted curve at half-maximal effect)
How it was run: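 Antagonist mode: compounds added to beta-lactamase reporter HEK293T ER-beta-UAS cells stimulated with E2 (1nM final), 16 hr at 37C. LiveBLAzer B/G FRET substrate, 2 hours room temperature, fluorescence read-out.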

[15] = qHTS assay to identify small molecule agonists of the estrogen receptor beta (ER-beta) signaling pathway - cell viability counter screen (AID 1259380); also: nearly all actives have a fitted effect of over 30% in size; also: potency is read from the fitted curve at half-maximal effect
How it was run: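 Cytotoxicity is measured in parallel with the reporter screen: after 16 hr compound exposure at 37C and a 2 hr LiveBLAzer step, CellTiter-Glo is added to the same ER-beta-UAS-bla HEK293T wells and luminescence read after 30 min.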

[16] = molecular target: Thyrotropin receptor (Homo sapiens) (UniProt P16473); assay: qHTS assay to identify small molecule antagonists of the thyroid stimulating hormone receptor (TSHR) signaling pathway (AID 1259385; calls by dose curve; also: nearly all actives have a fitted effect of over 20% in size; also: potency is read from the fitted curve at half-maximal effect)
Chain of Thyrotropin receptor (Homo sapiens) (P16473 whole entry, looked up): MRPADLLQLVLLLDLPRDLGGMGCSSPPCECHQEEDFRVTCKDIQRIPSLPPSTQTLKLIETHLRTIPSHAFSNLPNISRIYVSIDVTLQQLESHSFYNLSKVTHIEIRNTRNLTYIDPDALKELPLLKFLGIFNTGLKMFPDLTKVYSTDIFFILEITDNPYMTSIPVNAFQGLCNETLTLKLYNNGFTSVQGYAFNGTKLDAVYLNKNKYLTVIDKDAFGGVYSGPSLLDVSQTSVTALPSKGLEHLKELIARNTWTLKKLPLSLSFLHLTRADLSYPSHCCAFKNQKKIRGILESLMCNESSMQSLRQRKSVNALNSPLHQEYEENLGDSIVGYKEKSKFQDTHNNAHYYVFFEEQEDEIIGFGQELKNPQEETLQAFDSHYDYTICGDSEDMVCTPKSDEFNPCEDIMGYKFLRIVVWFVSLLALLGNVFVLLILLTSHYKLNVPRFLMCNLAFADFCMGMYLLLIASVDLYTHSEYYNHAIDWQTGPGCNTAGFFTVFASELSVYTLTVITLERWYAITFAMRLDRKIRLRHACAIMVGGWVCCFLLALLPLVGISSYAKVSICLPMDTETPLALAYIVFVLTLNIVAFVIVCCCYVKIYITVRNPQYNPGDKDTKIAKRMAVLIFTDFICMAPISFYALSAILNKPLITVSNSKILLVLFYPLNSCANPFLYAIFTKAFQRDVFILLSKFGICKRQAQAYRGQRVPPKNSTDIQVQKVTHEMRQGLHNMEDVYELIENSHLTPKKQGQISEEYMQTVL
How it was run: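 Antagonist mode: compound-treated TSHR-expressing HEK293 cells were stimulated with 1.5 ng/mL TSH (final) in presence of Ro20-1724 for 30 min at RT. HTRF cAMP detection after 1 h; each compound tested at 15 concentrations, triplicate.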

[17] = molecular target: Androgen receptor (Homo sapiens) (UniProt P10275); assay: qHTS assay to identify small molecule agonists of the androgen receptor (AR) signaling pathway in the presence of an antagonist (AID 1259381; calls by dose curve; also: nearly all actives have a fitted effect of over 15% in size)
Chain of Androgen receptor (Homo sapiens) (P10275 whole entry, looked up): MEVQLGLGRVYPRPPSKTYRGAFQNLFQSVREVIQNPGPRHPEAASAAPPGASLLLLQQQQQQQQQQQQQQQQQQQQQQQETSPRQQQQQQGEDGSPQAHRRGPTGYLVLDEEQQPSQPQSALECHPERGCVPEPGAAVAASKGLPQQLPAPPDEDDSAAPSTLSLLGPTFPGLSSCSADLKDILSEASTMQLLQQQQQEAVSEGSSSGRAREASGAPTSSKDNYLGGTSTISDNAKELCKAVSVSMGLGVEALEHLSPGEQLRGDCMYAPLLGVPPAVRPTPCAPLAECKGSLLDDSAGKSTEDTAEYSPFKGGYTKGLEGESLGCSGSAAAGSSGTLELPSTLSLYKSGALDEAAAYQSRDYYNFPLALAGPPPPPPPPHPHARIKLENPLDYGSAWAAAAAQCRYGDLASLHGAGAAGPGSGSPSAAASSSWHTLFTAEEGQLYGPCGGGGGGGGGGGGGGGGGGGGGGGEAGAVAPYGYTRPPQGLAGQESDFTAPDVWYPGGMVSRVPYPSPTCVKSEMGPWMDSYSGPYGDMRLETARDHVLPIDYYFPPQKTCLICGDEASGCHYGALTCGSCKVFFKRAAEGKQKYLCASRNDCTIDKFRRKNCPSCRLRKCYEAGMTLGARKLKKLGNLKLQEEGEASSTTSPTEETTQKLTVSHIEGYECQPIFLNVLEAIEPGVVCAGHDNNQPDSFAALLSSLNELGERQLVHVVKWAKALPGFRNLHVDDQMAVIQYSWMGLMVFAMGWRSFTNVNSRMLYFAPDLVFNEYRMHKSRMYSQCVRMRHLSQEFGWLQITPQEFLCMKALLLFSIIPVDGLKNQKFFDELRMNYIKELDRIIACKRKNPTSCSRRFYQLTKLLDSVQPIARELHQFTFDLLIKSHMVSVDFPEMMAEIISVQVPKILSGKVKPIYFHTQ
How it was run: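 Agonist-mode confirmation screen: human MDA-kb2 cells stably expressing luciferase under an MMTV promoter bearing AR and GR response elements, co-treated with 3.0uM nilutamide (final). Luminescence measured after 16hr compound incubation.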

[18] = molecular target: Estrogen receptor (Homo sapiens) (UniProt P03372); assay: qHTS assay to identify small molecule agonists of the estrogen receptor alpha (ER-alpha) signaling pathway in the presence of an antagonist (AID 1259383; calls by dose curve; also: top concentration of the series differs between compounds; nearly all actives have a fitted effect of over 15% in size)
Chain of Estrogen receptor (Homo sapiens) (P03372 whole entry, looked up): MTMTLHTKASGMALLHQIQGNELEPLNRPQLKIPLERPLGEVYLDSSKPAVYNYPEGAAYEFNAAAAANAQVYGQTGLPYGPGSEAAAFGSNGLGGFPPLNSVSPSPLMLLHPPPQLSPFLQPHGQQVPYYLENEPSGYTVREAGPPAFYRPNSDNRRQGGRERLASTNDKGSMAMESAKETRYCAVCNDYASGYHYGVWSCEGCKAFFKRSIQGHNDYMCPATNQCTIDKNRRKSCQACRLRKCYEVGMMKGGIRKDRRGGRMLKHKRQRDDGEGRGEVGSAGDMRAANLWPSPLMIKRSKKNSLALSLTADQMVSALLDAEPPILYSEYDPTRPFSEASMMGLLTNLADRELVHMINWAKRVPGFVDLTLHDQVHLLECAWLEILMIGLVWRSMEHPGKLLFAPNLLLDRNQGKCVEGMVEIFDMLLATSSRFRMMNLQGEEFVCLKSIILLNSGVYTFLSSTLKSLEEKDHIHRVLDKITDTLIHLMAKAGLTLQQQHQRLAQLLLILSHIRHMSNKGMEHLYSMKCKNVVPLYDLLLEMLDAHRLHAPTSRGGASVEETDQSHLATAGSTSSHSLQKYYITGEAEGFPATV
How it was run: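 Agonist-mode confirmation in the presence of the ER antagonist ICI-182,780 at 10.0nM final. Breast-derived VM7Luc4E2 reporter cells were exposed to compounds for 22hr, and ERE-driven luciferase was quantified by luminescence.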

Row | Structure (SMILES) | Potency [1] | Potency [2] | Potency [3] | Potency [4] | Potency [5] | Potency [6] | Potency [7] | Potency [8] | outcome [9] | Potency [10] | Potency [11] | Potency [12] | Potency [13] | Potency [14] | Potency [15] | Potency [16] | Potency [17] | Potency [18]
1 | CCCCC(CC)COC(=O)c1ccccc1C(=O)O (centres undefined) | inactive | inactive | inactive | inactive | inactive | inactive | inactive | inactive | inactive |  |  |  |  |  |  |  |  | 
2 | CCCC1O[C@@H]2C[C@H]3[C@@H]4CCC5=CC(=O)C=C[C@]5(C)[C@H]4[C@@H](O)C[C@]3(C)[C@]2(C(=O)CO)O1 (some centres undefined) | inactive | inactive | inactive | inactive |  | 38.6 µM (active) | inactive | inactive |  | inactive | 7.7 µM (active) | inactive | inactive |  |  |  |  | 
3 | CCOC(=O)O[C@]1(C(=O)OCCl)CC[C@H]2[C@@H]3CCC4=CC(=O)C=C[C@]4(C)[C@H]3[C@@H](O)C[C@@]21C | inactive | inactive | inactive | inactive | inactive |  | inactive | inactive | inactive | inactive |  | inactive | inactive | inactive | 26.6 µM (active) | inactive |  | 
4 | CC(C)CCCCCCCCCCCCCCC(=O)O | inactive | inactive |  | inactive | inactive | inactive | inactive | inactive |  | inactive | inactive | inactive | inactive | inactive | 54.5 µM (active) |  |  | 
5 | C[n+]1ccn(Cc2ccccc2)c1 | inactive | inactive |  | inactive | inactive | inactive | inactive |  | inactive |  | inactive | inactive | inactive | inactive | inactive | inactive |  | 
6 | CO[Si](CCCNc1ccccc1)(OC)OC | inactive | inactive |  | inactive | inactive |  | inactive | inactive | inactive | inactive | inactive |  | inactive |  | inactive | inactive |  | 
7 | CCCCN(CCCC)C(=O)N(CCCC)CCCC | inactive | inactive |  | inactive | inactive | inactive | inactive | inactive | inactive | inactive | inactive | inactive | inactive | inactive |  |  |  | 
8 | CN1CCC(Nc2ncc3ncnc(Nc4ccc(F)c(Cl)c4)c3n2)CC1 | inactive | inactive | 11.2 µM (active) | inactive | 29.8 µM (active) |  | inactive |  | inactive | inactive | 6.68 µM (active) |  |  |  | 11.9 µM (active) | 29.8 µM (active) | inactive | 
9 | COc1cc(-c2ccc(N=C=O)c(OC)c2)ccc1N=C=O | inactive | inactive |  | inactive | inactive | inactive | inactive | inactive |  |  | inactive | inactive | inactive | inactive | inactive |  |  | 
10 | c1ccc(CSCc2ccccc2)cc1 | inactive | inactive |  | 24.3 µM (active) | inactive | inactive | inactive | inactive |  | inactive | inactive |  | inactive |  | inactive |  |  | 
11 | Cc1oc(-c2ccccc2)nc1CCC(=O)c1ccc(CC2SC(=O)NC2=O)cc1 (centres undefined) | inactive | inactive |  | inactive |  |  | inactive |  | inactive | inactive | inactive |  |  |  | 6.68 µM (active) | inactive |  | 
12 | O=C(OCC(COC(=O)c1ccccc1)(COC(=O)c1ccccc1)COC(=O)c1ccccc1)c1ccccc1 | inactive | inactive |  | inactive | inactive | inactive | inactive | inactive | inactive | inactive | inactive | inactive | inactive |  | inactive | inactive |  | 
13 | NC(=O)C1(N2CCCCC2)CCN(CCCN2c3ccccc3CCc3ccc(Cl)cc32)CC1 | inactive | 26.6 µM (active) |  | inactive | 23.7 µM (active) | 29.8 µM (active) | inactive | 23.7 µM (active) | inactive | inactive | 8.41 µM (active) |  | 21.1 µM (active) | 11.9 µM (active) | 13.3 µM (active) | 29.8 µM (active) |  | inactive
14 | Oc1ccc2cc(SSc3ccc4cc(O)ccc4c3)ccc2c1 | inactive | inactive |  | inactive |  | 61.2 µM (active) and 48.6 µM (active) | inactive |  |  | inactive | 19.4 µM (active) and 21.7 µM (active) |  | inactive |  |  | inactive |  | 
15 | CN(C)[C@@H]1C(=O)C(C(N)=O)=C(O)[C@@]2(O)C(=O)C3=C(O)c4c(O)ccc(Cl)c4[C@@H](O)[C@H]3C[C@@H]12 | inactive | inactive | inactive | inactive |  | inactive | inactive | inactive | inactive | inactive | inactive | inactive | inactive |  | inactive | inactive |  | 
16 | Cc1cc(N)c(S(=O)(=O)O)cc1Cl | inactive | inactive |  | inactive | inactive | inactive | inactive | inactive |  |  | inactive | inactive | inactive | inactive | inactive | inactive |  | 
